Key:
[1] = target: T1, Casein kinase II (Homo sapiens) (UniProt P67870+P68400+P19784); conditions: at 1 µM
[2] = target: T1, Casein kinase II (Homo sapiens); conditions: at 10 µM
[3] = target: Casein kinase II subunit alpha' (Homo sapiens) (UniProt P19784); conditions: at 1 µM
[4] = target: Casein kinase II subunit alpha' (Homo sapiens) (UniProt P19784); conditions: at 10 µM
[5] = target: Dual specificity protein kinase CLK3 (Homo sapiens) (UniProt P49761); conditions: at 1 µM
[6] = target: Dual specificity protein kinase CLK3 (Homo sapiens) (UniProt P49761); conditions: at 10 µM
[7] = target: Dual specificity protein kinase CLK2 (Homo sapiens) (UniProt P49760); conditions: at 1 µM
[8] = target: Dual specificity protein kinase CLK2 (Homo sapiens) (UniProt P49760); conditions: at 10 µM
[9] = target: Tyrosine-protein kinase CSK (Homo sapiens) (UniProt P41240); conditions: at 1 µM
[10] = target: Tyrosine-protein kinase CSK (Homo sapiens) (UniProt P41240); conditions: at 10 µM

Chain of Dual specificity protein kinase CLK3 (Homo sapiens) (P49761 whole entry, looked up): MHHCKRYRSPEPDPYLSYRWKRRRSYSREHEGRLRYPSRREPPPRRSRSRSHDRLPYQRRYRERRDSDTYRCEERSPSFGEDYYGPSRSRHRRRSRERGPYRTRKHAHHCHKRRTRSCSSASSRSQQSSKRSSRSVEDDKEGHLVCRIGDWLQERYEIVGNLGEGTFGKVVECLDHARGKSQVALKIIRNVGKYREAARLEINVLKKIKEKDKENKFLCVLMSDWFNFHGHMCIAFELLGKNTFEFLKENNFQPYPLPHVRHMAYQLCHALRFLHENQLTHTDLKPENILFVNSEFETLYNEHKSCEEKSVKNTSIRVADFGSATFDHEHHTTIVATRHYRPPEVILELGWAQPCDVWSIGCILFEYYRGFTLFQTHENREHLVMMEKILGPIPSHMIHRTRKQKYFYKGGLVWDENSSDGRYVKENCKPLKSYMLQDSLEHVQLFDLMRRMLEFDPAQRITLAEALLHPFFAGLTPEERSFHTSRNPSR
Chain of Dual specificity protein kinase CLK2 (Homo sapiens) (P49760 whole entry, looked up): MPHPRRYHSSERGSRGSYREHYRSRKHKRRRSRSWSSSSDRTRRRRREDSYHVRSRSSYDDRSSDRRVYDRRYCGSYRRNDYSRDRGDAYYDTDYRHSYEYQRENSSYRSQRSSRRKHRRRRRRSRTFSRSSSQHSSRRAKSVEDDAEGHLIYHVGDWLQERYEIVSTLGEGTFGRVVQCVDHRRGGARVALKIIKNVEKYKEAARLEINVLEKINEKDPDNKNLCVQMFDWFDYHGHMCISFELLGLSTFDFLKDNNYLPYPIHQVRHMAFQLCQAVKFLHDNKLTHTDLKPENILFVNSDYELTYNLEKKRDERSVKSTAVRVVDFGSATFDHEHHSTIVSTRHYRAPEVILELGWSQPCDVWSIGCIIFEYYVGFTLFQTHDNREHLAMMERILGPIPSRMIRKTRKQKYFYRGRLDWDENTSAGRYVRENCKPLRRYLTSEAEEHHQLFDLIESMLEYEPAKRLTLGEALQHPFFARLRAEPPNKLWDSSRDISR
Chain of Tyrosine-protein kinase CSK (Homo sapiens) (P41240 2-450 limits assumed): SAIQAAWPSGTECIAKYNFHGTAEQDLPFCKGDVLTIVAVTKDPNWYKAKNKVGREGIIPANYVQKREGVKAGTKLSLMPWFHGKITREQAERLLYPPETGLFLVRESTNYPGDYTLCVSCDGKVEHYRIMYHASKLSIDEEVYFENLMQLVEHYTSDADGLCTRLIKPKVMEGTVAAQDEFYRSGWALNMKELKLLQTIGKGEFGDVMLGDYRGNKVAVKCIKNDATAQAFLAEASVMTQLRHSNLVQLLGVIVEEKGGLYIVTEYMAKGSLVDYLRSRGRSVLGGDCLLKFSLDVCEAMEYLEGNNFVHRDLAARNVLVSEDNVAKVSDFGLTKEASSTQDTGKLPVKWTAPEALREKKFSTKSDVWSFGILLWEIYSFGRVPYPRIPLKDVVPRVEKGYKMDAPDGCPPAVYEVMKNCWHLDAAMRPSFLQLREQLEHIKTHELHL
Chain of Casein kinase II subunit alpha' (Homo sapiens) (P19784 whole entry, looked up): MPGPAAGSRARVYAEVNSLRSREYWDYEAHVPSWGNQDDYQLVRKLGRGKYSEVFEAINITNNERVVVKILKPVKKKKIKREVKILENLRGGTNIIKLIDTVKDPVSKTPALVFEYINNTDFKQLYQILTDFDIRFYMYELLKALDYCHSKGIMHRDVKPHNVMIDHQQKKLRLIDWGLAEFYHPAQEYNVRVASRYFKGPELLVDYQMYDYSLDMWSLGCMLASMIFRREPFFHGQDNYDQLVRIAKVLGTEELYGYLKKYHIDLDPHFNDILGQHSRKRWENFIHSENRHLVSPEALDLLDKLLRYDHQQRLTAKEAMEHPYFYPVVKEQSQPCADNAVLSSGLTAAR
T1 sequence (P19784 whole entry, looked up): as above
T1 sequence (P67870 whole entry, looked up): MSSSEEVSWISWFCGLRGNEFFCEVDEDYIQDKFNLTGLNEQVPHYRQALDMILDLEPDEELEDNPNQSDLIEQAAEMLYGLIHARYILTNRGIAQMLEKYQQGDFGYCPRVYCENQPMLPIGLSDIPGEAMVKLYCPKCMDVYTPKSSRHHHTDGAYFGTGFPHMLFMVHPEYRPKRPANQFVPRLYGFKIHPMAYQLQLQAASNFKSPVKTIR
T1 sequence (P68400 whole entry, looked up): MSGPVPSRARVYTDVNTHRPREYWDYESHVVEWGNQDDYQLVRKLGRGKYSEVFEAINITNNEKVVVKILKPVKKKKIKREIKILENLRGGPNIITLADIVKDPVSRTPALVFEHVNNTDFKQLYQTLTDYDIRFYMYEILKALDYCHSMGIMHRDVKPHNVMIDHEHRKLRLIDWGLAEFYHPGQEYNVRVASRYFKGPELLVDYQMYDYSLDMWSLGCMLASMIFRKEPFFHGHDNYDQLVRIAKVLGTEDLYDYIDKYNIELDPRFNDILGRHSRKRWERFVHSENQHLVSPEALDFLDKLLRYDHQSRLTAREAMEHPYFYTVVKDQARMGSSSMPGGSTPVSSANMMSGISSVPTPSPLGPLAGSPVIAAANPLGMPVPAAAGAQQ

Structure (SMILES)	residual activity [1] [%]	residual activity [2] [%]	residual activity [3] [%]	residual activity [4] [%]	residual activity [5] [%]	residual activity [6] [%]	residual activity [7] [%]	residual activity [8] [%]	residual activity [9] [%]	residual activity [10] [%]
N#CC(C#N)=C(N)/C(C#N)=C/c1ccc(O)cc1	91	85	120	86	87	126				
CO[C@H]1C[C@@H]2CC[C@@H](C)[C@@](O)(O2)C(=O)C(=O)N2CCCC[C@H]2C(=O)O[C@H]([C@H](C)C[C@@H]2CC[C@@H](O)[C@H](OC)C2)CC(=O)[C@H](C)/C=C(\C)[C@@H](O)[C@@H](OC)C(=O)[C@H](C)C[C@H](C)/C=C/C=C/C=C/1C	99	98		105	80	95	118	137	112	95
Nc1cccc(-c2cc3c(Oc4cccc(O)c4)ncnc3[nH]2)c1	101	105			75	63	93	50	79	21
Oc1c2ccccc2c2c3c(cccc13)N=N2	60	19	59	18	72	34	36	21	105	93
Cc1cccc(-c2[nH]c(C(C)(C)C)nc2-c2ccc3c(c2)OCO3)n1		132			90	145				
COc1ccc(S(=O)(=O)N(CCO)c2ccccc2CN(C)C/C=C/c2ccc(Cl)cc2)cc1	89	94	106	95	89	86	127	102	115	84
c1ccc2c(-c3ccncc3)c[nH]c2c1	78	95		90	87	108	112	85		
C[C@@H](N)[C@H]1CC[C@H](C(=O)Nc2ccncc2)CC1		87	93		99	90	97	66	106	93
Cc1cncc2cccc(S(=O)(=O)N3CCCN(C(=O)CN)C[C@H]3C)c12			128	98	76	98				
COc1cc2ncnc(Nc3ccc(NC(=O)c4ccccc4)cc3)c2cc1OC	98	111	110	107	83	39	107	82		92
CO[C@H]1[C@@H](OC)C[C@H](C)[C@@H](OC)C2=CC(=O)C=C(NC(=O)/C(C)=C/C=C/[C@H](OC)[C@@H](OC(N)=O)/C(C)=C/[C@@H]1C)C2=O	88	111	99	99	88	89	100	110	108	118
O=C1Nc2cc(Br)ccc2/C1=C1/Nc2ccccc2/C1=N\O	94	86	94	57	79	54	92	74	94	89
Cc1cc2ncc(-c3ccccc3)nc2cc1C					98	96		98		
CC(=O)c1ccc(N2CCOCC2)cc1O	81	108		93		91		101		
CO[C@@H]1[C@H](N(C)C(=O)c2ccccc2)C[C@H]2O[C@]1(C)n1c3ccccc3c3c4c(c5c6ccccc6n2c5c31)C(=O)NC4	73	97	117	102		4	17	9	82	78
CN(C)CCCn1cc(C2=C(c3c[nH]c4ccccc34)C(=O)NC2=O)c2ccccc21	107	101		104	66	21	14	2	122	100
c1ccc(-c2n[nH]c3c2oc2ccccc23)cc1	86		119	94	86	14	91	80		
Cc1ccc(NC2=CC(=O)c3sc(C)nc3C2=O)cc1	100	101	100	107	95	88	111	109	98	95
O=C(Nc1cccc(Nc2nccc(Nc3cccc(C(F)(F)F)c3)n2)c1)C1CC1	75	109	108	72	76	9	71	82	115	100
COc1cc2ncc(-c3ccccc3)nc2cc1OC					92	81				94
O=C1Nc2ccc(Br)cc2/C1=C\c1cc2c([nH]1)CCCC2	77	117	120			53	106	101	118	102
O=c1c2ccccc2[nH]c(=S)n1CCN1CCC(=C(c2ccc(F)cc2)c2ccc(F)cc2)CC1	89	116	125	93	90	64	115	94	120	98
Ic1cccc(CSc2nnc(-c3ccncc3)o2)c1	87	87	101	97	65	45	12	13	104	94
COc1cccc(-c2cc(=O)c3ccccc3o2)c1N	94	96	119	106	90	71	116	105	104	111
CC(=O)O/N=C1\C(=C2\C(=O)Nc3cc(Br)ccc32)Nc2ccccc21	96	90	102	89	82	76	102	65	104	86
CCN(CC)C(=O)c1ccc(Nc2nc(OCC3CCCCC3)c3nc[nH]c3n2)cc1			101	75	65	20	25	6		44
